Screening data as filed in PubChem BioAssay.
Pf Dd2 inh – inhibitors of Plasmodium falciparum Dd2 growth; P. falciparum Dd2 growth, SYBR Green, 72 h; hit rate 4.3% among 120,000; Potency, µM (top dose mostly 28.9 µM), usual class: inhibitors; active means well fitted inhibition curve with a large enough effect; further: nearly all actives have a fitted effect of over 65% in size
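Readout: SYBR Green fluorescence, 485 nm excitation, 535 nm emission, after ~16 h lysis at 37C. Before that, Dd2-infected red cells (2.5% hematocrit) grew 72 h with compound, 29 uM top final concentration.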
Large screens that a line does not name were inactive. The entries come from a sample that favours hits as a whole.

O=C(NCc1ccc(F)cc1)C1CN(c2cccc(Cl)c2)C(=O)N1 (stereo unspecified)	none
Cc1nc(C)n(CCCNC(=O)C2CCN(C(=O)C3CCC3)CC2)n1	none
Cc1cnn(CCC(=O)NC2CCN(c3ccc(=O)n(C)n3)CC2)c1	none
CNC(=O)[C@H]1C[C@H](Oc2ccccc2)CN1C(=O)Cc1ccccc1F	none
CCOC(=O)C1CCN(C(=O)C2CCN(c3nnc(C)c4c(C)n(-c5ccccc5)nc34)CC2)CC1	Pf Dd2 inh 3.2µM
Cc1cc2c(c3oc(=O)c4ccccc4c13)CN(Cc1ccc(F)cc1)CO2	Pf Dd2 inh 0.794µM
Cc1ccc(-n2ncc(C(=O)N3CCN(C(=O)c4ccco4)CC3)c2C2CCN(C(=O)OC(C)(C)C)CC2)cc1	none
CNC(=O)[C@@H]1CN(C(=O)CC2CCCC2)C[C@H]1COC	none
O=C(c1ccc(Cl)cc1)N1CCC(N2CCNC2=O)CC1	none
COC(=O)c1ccc(CN2C(=O)[C@@H]3C[C@@H](O)CN3C3(CN(Cc4ccc(OC)cc4)C3)C2=O)cc1	none
COc1ccc(CN2CC(OCc3ccccc3F)CN(C(=O)C3=NNC(=O)CC3)CC2=O)cc1 (stereo unspecified)	none
Cn1nc(C(=O)NC2CCc3nn(CC4CC4)c(=O)n3CC2)c2ccccc21 (stereo unspecified)	none
O=C(c1ccc2c(c1)OCO2)N1CCC2(CC1)CC(c1ccccc1)=NO2	none
CC(C)CN1C(=O)c2cccn2CC1CNC(=O)c1cccs1 (stereo unspecified)	none
COC[C@@H]1CN(S(=O)(=O)c2cnc[nH]2)C[C@H]1c1ccccn1	none
Cc1cc(C)cc(NC(=O)Cn2nc3n(c2=O)CCCCC3)c1	none
COc1ccc(Nc2nccc3c(=O)cc(N4CCOCC4)oc23)cn1	none
CC(C)c1ccc(CN2CC[C@@H]3OCC(=O)N(Cc4ccccc4)[C@H]3CC2)cc1	Pf Dd2 inh 10µM
CCc1cnc(C)nc1N1CCC(Oc2ccc3ccccc3c2)(C(=O)O)CC1	none
O=C(NC1CCC1)C1=NO[C@@H]2CN(CCc3ccccc3)C[C@H]12	none
O=C1CCCN1C1CCN([S+](=O)([O-])c2cccs2)CC1	none
COc1ccc(-c2noc([C@@H]3CCCN3C(=O)c3ccncc3)n2)cc1OC	none
FC(F)(F)c1cccc(C2=NOC3(CCN(Cc4cccc5ccccc45)CC3)C2)c1	none
COc1ccc(NC(=O)c2c(C)oc3ccc(O)c(CN4CCN(Cc5ccccc5)CC4)c23)cc1	Pf Dd2 inh 1.3µM
COc1cccc(CC(=O)Nc2ccc3c(c2)CN(Cc2ccccc2OC)C(=O)C(C)O3)c1 (stereo unspecified)	none
COc1ccc(CN2CCC3(CC2)NCc2ccccc2NC3=O)cc1	none
CCn1ncc(N2CCC(NC(=O)c3cccc(C)c3)CC2)cc1=O	none
CC1(c2ccccc2)N(Cc2ccccc2C#N)C(=O)OC12CCN(C(=O)CN1CCOCC1)CC2 (stereo unspecified)	none
c1cncc(Nc2cc3c(cn2)CN(Cc2cccs2)CCN3)c1	none
Cn1nccc1C(=O)N1CCc2c(n(CCOc3ccccc3)n(-c3ccccc3)c2=O)C1	none
CCCc1cc(C(=O)N2CC[C@H]3CNC[C@H]32)n(C)n1	none
Cc1cccc(C(=O)N2CCC3(CCCCO3)CC2)c1	none
COCCO[C@H]1C(=O)N(C2CCN(C(=O)c3ccc4cc[nH]c4c3)CC2)[C@H]1c1ccncc1	none
Cc1cc2cc(-c3c(C)noc3C)nc(Nc3ccccc3)c2o1	none
CC(=O)N1CCN(C(=O)c2c(C)oc3c2CN(Cc2ccc(F)cc2)CC3)CC1	none
NCCO[C@H]1C[C@@H](O)C12CCN(Cc1c(Cl)cccc1Cl)CC2	none
Cc1ccccc1-c1cnc2[nH]cc(CC(=O)N3CCOCC3)c2c1	none
CCCCS(=O)(=O)c1oc(-c2ccc(F)cc2)nc1S(=O)(=O)c1ccc(C)cc1	none
Cn1nnnc1C1CCCN(C(=O)C2CCCC2)C1 (stereo unspecified)	none
NC(=O)c1n[nH]c2c1CN(CC1(O)CNCCOC1)CC2 (stereo unspecified)	none
CCCn1c2ccc(F)cc2c2nnc(SCCN3CCCCC3)nc21	Pf Dd2 inh 7.9µM
O=S(=O)(c1ccc(-c2csc(=Nc3ccc(OC(F)(F)Cl)cc3)n2CCCO)cc1)N1CCCC1	Pf Dd2 inh 11.2µM
COc1cc(NC(=O)CCc2nc(-c3cccs3)no2)cc(OC)c1OC	none
O=C(c1ccc2c(c1)N(Cc1ccc(Cl)cc1)C(=O)c1ccccc1S2(=O)=O)N1CCN(Cc2ccccc2)CC1	none
CCNC(=O)N1CCC[C@@H](O)[C@H](NC(=O)c2ccc(OCCOC)cc2)C1	none
Cc1cccc(N(C)c2ccc3nnc(-c4cc(C(=O)N(C)C)ccn4)n3n2)c1	none
N#Cc1ccccc1CN1CCCCCCNC(=O)[C@@H]2CCC[C@@H]21	Pf Dd2 inh 2.8µM
O=C(Nc1ccc(F)cc1F)N[C@H]1C[C@H]2C(=O)NC[C@@H](CCC(=O)N3CCc4ccccc43)N2C1	none
Cc1nc(C2(C)CCN(S(=O)(=O)c3c(C)noc3C)CC2)no1	none
C#CCN(C)C(=O)[C@@H](C)C1CC[C@@]2(C)Cc3sc(NC)nc3[C@@H](C)[C@@H]2[C@H]1O (stereo partly specified)	none
OC1(CN2CCC(c3cc(Cc4ccccc4)[nH]n3)CC2)CNCCOC1 (stereo unspecified)	none
CCOc1ccc2c(c1)c(=O)c(S(=O)(=O)c1ccc(Cl)cc1)cn2Cc1ccccc1C	Pf Dd2 inh 13µM
COc1cccc(CN2C(=O)C3(SCC(=O)N3c3ccc(F)cc3)c3ccccc32)c1 (stereo unspecified)	none
CNc1ccc(C(=O)N2CCC3(CCCNC3)C2)cc1 (stereo unspecified)	none
COc1ccc(CCNC(=O)c2ccc3c(c2)N(Cc2cc(C)ccc2C)C(=O)c2ccccc2S3=O)cc1OC (stereo unspecified)	Pf Dd2 inh 4.5µM
CC(C)COc1ccc(C2=NC(c3ccncc3)=Nc3ccc(F)cc3N2)cc1	none
CS(=O)(=O)c1ccc(CN2CCOC[C@H]2c2ncc(-c3ccc(Cl)s3)[nH]2)cc1	none
Cc1ccc(-n2nc3c(N4CCC(C(=O)NCCc5ccccc5)CC4)nnc(C)c3c2C)cc1	Pf Dd2 inh 6.3µM
Cc1cc(C[C@@H]2COC[C@@H]2NC(=O)C2CCN(C(=O)C3CC3)CC2)on1	none
CCc1nc2c(c(-c3ccc(Cl)cc3)n1)CCN(Cc1ccc(NC(C)=O)cc1)CC2	Pf Dd2 inh 2.5µM
COc1ccccc1NC(=O)CN1C(=O)C2(SCC(=O)N2c2ccc(C)c(C)c2)c2ccccc21 (stereo unspecified)	Pf Dd2 inh 10µM
